Gli-Sufu block = antagonists of Gli-Sufu signaling; Sufu-KO-LIGHT fibroblasts, Gli luciferase reporter luminescence; inhibition, % at 5 µM; hit rate 0.74% among 340,000;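 active = inhibition above about 55%, limit read from the data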
Shn3 inh set2 = inhibitors of Schnurri-3 3'UTR reporter in osteoblasts. hit rate 0.52% among 360,000. Clone20 osteoblast Shn3 3'UTR firefly luciferase, 24 h. AID 588674. inhibition, % at 12.5 µM;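 active = mean inhibition of at least 75% with every replicate also reaching 75%; inconclusive = mean inhibition at least 75% but some replicate below; inactive = mean inhibition below 75%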
Jurkat NFkB inh = lowers PMA/ionomycin-induced NF-kB signal in Jurkat cells; PMA/ionomycin-induced NF-kB luciferase reporter, luminescence; inhibition, % at 4 µM; hit rate 0.53% among 330,000; in the data active = inhibition above about 50%
aSyn UTR inh = MLPCN primary screen, SNCA 5' untranslated region | alpha-synuclein 5'UTR reporter, inhibitor activity | inhibition, % (tested at 7.5 µM) | hit rate 0.82% among 300,000; in the data active = inhibition above about 60%; inconclusive = no clear call, values can overlap the other calls;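 note: H4 neuroglioblastoma cells stably carrying SNCA 5'UTR luciferase fusion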
TAG inh = triacylglycerol accumulation inhibition; inhibition, % at 12.5 µM; hit rate 0.66% among 230,000; H9c2 cells, Nile Red lipid (TAG) fluorescence; cells loaded with 200 µM oleic acid;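 active = pattern-corrected inhibition of lipid staining of at least 50% with the nuclear-stain viability signal not falling by more than 50%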
697 NFkB inh = lowers PMA/ionomycin-induced NF-kB signal in 697 B cells. hit rate 0.33% among 330,000. AID 435022. inhibition, % at 4 µM. 697 B-cell NF-kB luciferase reporter, 16 h; in the data active = inhibition above about 35%
Large screens that a line does not name were inactive. This is a sample that favours compounds with a hit; in the whole collection about 2.3% have one here.

COc1ccc(-c2nc3ccccc3s2)cc1O	aSyn UTR inh 85
Cc1ccc(SCCNCc2ccco2)cc1	none
Clc1ccc(Oc2nc(N3CCOCC3)nc(N3CCOCC3)n2)cc1	none
COc1ccc(O)c(/C=N/NC(=O)c2c(C)nnn2-c2nonc2N)c1	aSyn UTR inh 64
c1ccc(CNc2ncnc3c2cnn3-c2ccccc2)cc1	none (no result: TAG inh)
CC(=O)c1nnn(-c2nc(N)nc(N(c3ccccc3)c3ccccc3)n2)c1C	none (no result: TAG inh)
CCCOc1ccc(/C=N/NC(=S)Nc2ccccc2[N+](=O)[O-])c(O)c1	Gli-Sufu block 81.9, aSyn UTR inh 100.6 (no result: Shn3 inh set2, Jurkat NFkB inh, TAG inh, 697 NFkB inh)
Cc1ccc(C(=O)OCC(=O)NCCN2C(=O)CSC2=O)cc1[N+](=O)[O-]	none (no result: aSyn UTR inh)
CCc1ccc(-c2nnn(CCC#N)n2)cc1	none
COc1ccccc1-c1nnc2sc(-c3cc4ccccc4o3)nn12	aSyn UTR inh 76
CCOc1ccc(-c2cc(CCCC(=O)Nc3cc(OC)ccc3OC)no2)cc1	aSyn UTR inh 83 (no result: TAG inh)
O=C(Cn1cnc2c(cnn2-c2ccccc2)c1=O)Nc1cc(S(=O)(=O)N2CCOCC2)ccc1Cl	none
CC(Oc1cccc(Cl)c1)C(=O)Nc1ccccc1N1CCCCC1 (stereo not drawn)	none
Cc1ccc(N=Nc2ccc(O)c3ncccc23)cc1	Shn3 inh set2 90.5, aSyn UTR inh 86.2, TAG inh 86.9 (no result: Jurkat NFkB inh, 697 NFkB inh)
COc1cccc(C(=O)OCC(=O)NC23CC4CC(CC(C4)C2)C3)c1	none (no result: aSyn UTR inh)
CCOc1ccc2c(c1)C(C)=CC(C)(C)N2S(=O)(=O)c1ccc(F)cc1	none (no result: Gli-Sufu block)
Cc1cc(/C=c2\sc3nc4ccccc4n3c2=O)c(C)n1-c1ccc(C(=O)O)cc1	none (no result: Jurkat NFkB inh, 697 NFkB inh)
Nc1nc(NCCOCCO)nc(NC2CCCCC2)c1[N+](=O)[O-]	aSyn UTR inh 67.6 (no result: TAG inh)
COc1ccc2nc3cc(Cl)ccc3c(Nc3cc(CN4CCCC4)c(O)c(CN4CCCC4)c3)c2n1	aSyn UTR inh 104 (no result: Gli-Sufu block)
Cc1ccc(-c2nn(CC(=O)NCc3cc(-c4nn(C)c(=O)c5ccccc45)ccc3C)c(=O)c3ccccc23)cc1	aSyn UTR inh 113.5
c1ccc(C[n+]2ccc3ccccc3c2)cc1	none
CCOc1ccc(/C=C/[N+](=O)[O-])c2ccccc12	Shn3 inh set2 95
Cc1cccc(CS(=O)(=O)c2ncc(Cl)c(C(=O)NCc3ccccc3)n2)c1	Shn3 inh set2 95, aSyn UTR inh 64 (no result: TAG inh)
O=C(c1cnn2c(C(F)(F)F)cc(-c3ccc4c(c3)OCO4)nc12)N1CCCC1	none
Cc1ccc(C2=NN(S(=O)(=O)c3ccccc3)C(c3ccco3)C2)cc1 (stereo not drawn)	none (no result: aSyn UTR inh)
C/C(N=Nc1nc2ccccc2s1)=N\Nc1ccccc1O	TAG inh 58.0 (no result: Shn3 inh set2)
CCOC(=O)c1nc(S(C)(=O)=O)ncc1N1CCOCC1	none (no result: TAG inh)
S=C(NN=C(c1ccccc1)c1ccccn1)N(Cc1ccccn1)Cc1ccccn1	Gli-Sufu block 69, Shn3 inh set2 91, TAG inh 62 (no result: Jurkat NFkB inh, aSyn UTR inh, 697 NFkB inh)
O=C(COC(=O)C1CC1)NCCNC(=O)COC(=O)C1CC1	none
COc1ccc(C(NC(C)=O)c2ccc3cccnc3c2O)c(OC)c1 (stereo not drawn)	Shn3 inh set2 89.7, aSyn UTR inh 83.5
CCOc1ccc(NC(=O)CN(C)S(=O)(=O)c2cnc[nH]2)cc1	none
CC(=O)NC(c1ccc(Cl)cc1Cl)c1ccc2cccnc2c1O (stereo not drawn)	Gli-Sufu block 87.0, Shn3 inh set2 89.3, aSyn UTR inh 85.9 (no result: TAG inh)
CS(=O)(=O)N1CCN(c2ccc(NC(=O)c3ccc([N+](=O)[O-])o3)cc2)CC1	Shn3 inh set2 97.1, aSyn UTR inh 72.2 (no result: Jurkat NFkB inh, 697 NFkB inh)
CCOC(=O)c1cn(CC(=O)Nc2cccc(Cl)c2C)nn1	Shn3 inh set2 95
CC(Oc1ccc(Br)cc1Br)C(=O)Nc1cccnc1 (stereo not drawn)	none (no result: aSyn UTR inh)
Cc1oc2c(c1C(=O)N1CCC(C)CC1)C(=O)c1ccccc1C2=O	aSyn UTR inh 83.4 (no result: Shn3 inh set2, TAG inh)
Oc1ccccc1/C=N/Nc1nccnc1Cl	Gli-Sufu block 56.9, Shn3 inh set2 inconclusive, aSyn UTR inh 88.4
CC(=O)c1sc(NC(=O)C2COc3ccccc3O2)nc1C (stereo not drawn)	aSyn UTR inh 62
C=CCn1ccc(O)c(Cc2ccc(Cl)cc2)c1=O	none (no result: TAG inh)
O=C(O)CCc1nc(-c2ccccc2)no1	none
CC(=O)c1ccc(NC(=O)C(C)OC(=O)/C=C/c2ccco2)cc1 (stereo not drawn)	Shn3 inh set2 88.3 (no result: aSyn UTR inh)
COc1cc(/C=C2\COC/C(=C\c3ccc(O)c(OC)c3)C2=O)ccc1O	aSyn UTR inh 103 (no result: Shn3 inh set2)
Cc1ccc(N2C(=O)C(O)(C(F)(F)F)C3=C2CC(C)(C)CC3=O)cc1 (stereo not drawn)	none (no result: TAG inh)
CCOc1ccc(C(=O)c2cc([N+](=O)[O-])ccc2N2CCOCC2)cc1	aSyn UTR inh 79.1 (no result: Jurkat NFkB inh, TAG inh, 697 NFkB inh)
COc1cc(/C=C/C(=O)c2ccc3c(c2)OCCO3)cc(Br)c1OCC(=O)N(C)C	Shn3 inh set2 91.8 (no result: TAG inh)
Cc1nn(-c2ccccc2)c(C)c1C(=O)OC(C)C(=O)NC1CCCCC1 (stereo not drawn)	Shn3 inh set2 83.2 (no result: aSyn UTR inh)
CCN(CC)S(=O)(=O)c1ccc(Cl)c(NC(=O)COC(=O)/C=C/c2ccc(O)c(OC)c2)c1	none (no result: TAG inh)
COc1cccc2c1C(=O)c1c(O)c3c(c(O)c1C2=O)CC(O)(C(=O)CO)CC3OC1CC(N(C)C)C(O)C(C)O1 (stereo not drawn)	Gli-Sufu block 85, Shn3 inh set2 97 (no result: Jurkat NFkB inh, aSyn UTR inh, 697 NFkB inh)
CCCCn1c(=O)[nH]c(=O)c2c1nc(Cn1ncc(Cl)c(Cl)c1=O)n2CCC	Shn3 inh set2 98.0 (no result: TAG inh)
Cc1cc(Sc2ncnc(N)c2[N+](=O)[O-])ncn1	Shn3 inh set2 98.6
O=C1C2C3C=CC(C3)C2C(=O)N1/N=C/c1cn(Cc2ccccc2)c2ccccc12 (stereo not drawn)	aSyn UTR inh 66 (no result: Gli-Sufu block)
COc1ccc(-c2[nH]ncc2CN2CCC(O)(c3ccc(Cl)cc3)CC2)cc1	aSyn UTR inh 87.4 (no result: Shn3 inh set2)
CCOc1ccc(CCNC(=O)COC(=O)c2cccs2)cc1OCC	none
O=C(Nc1ccc(F)cc1)c1nc(S(=O)(=O)Cc2ccccc2)ncc1Cl	Shn3 inh set2 94, aSyn UTR inh 67 (no result: TAG inh)
O=C(c1cc(Cl)nc2ccccc12)N1CCCCC1	none (no result: TAG inh)
CCOC(=O)c1[nH]c(C)c(C(=O)N2CCN(c3ccccc3)CC2)c1C	none (no result: TAG inh)
OC(c1cc(-c2ccc(Cl)cc2)nc2ccccc12)C1CCCCN1 (stereo not drawn)	aSyn UTR inh 96 (no result: Jurkat NFkB inh, TAG inh, 697 NFkB inh)
O=C(NCc1cccnc1)/C(=C/c1ccc(-c2ccc(Cl)cc2)o1)S(=O)(=O)c1ccccc1	Shn3 inh set2 92 (no result: TAG inh)
OC1(c2ccc(Cl)cc2)CCN(Cc2cn[nH]c2-c2ccc(F)cc2)CC1	aSyn UTR inh inconclusive (no result: Shn3 inh set2)
CC1CCN(CCC(=O)NN)CC1	none
CC[C@@H](C(=O)[C@@H](C)[C@@H](O)[C@H](C)CCc1ccc(C)c(O)c1C(=O)O)[C@H]1O[C@](CC)([C@H]2CC[C@](O)(CC)[C@H](C)O2)C[C@@H]1C	Gli-Sufu block 81.9, Shn3 inh set2 92.3, aSyn UTR inh 100.1
c1ccc(-c2nc(-c3ccc(-c4ccon4)s3)no2)cc1	none
C(=N\N=C\c1ccccn1)/c1ccccn1	none (no result: TAG inh)
O=C(NC1CCCC1)C(c1c[nH]c2ccccc12)N(C(=O)Cn1nnc(-c2ccc(Cl)cc2)n1)c1ccccc1 (stereo not drawn)	TAG inh 77

Bioassay records deposited in PubChem BioAssay by several laboratories.
